In PubChem BioAssay (NCATS):
Inconclusive results are not listed. Activity calls are given as the source filed them. Calls follow the shape of the dose curve; as a rule, active = well fitted inhibition curve with a large enough effect; inconclusive = small, poorly fitted or top-dose-only effect; inactive = no such curve, though single readings can be large or run the other way.

Molecular target: Cytochrome P450 2C19 (Homo sapiens) (UniProt P33261)
Experiment: qHTS Assay for Inhibitors and Substrates of Cytochrome P450 2C19 (AID 899); also: nearly all actives have a fitted effect of over 60% in size
Details: recombinant CYP2C19, luciferin-H EGE luminescence; series mostly up to 57.1 µM
Description: NIH Molecular Libraries Screening Centers Network [MLSCN]
NIH Chemical Genomics Center [NCGC]
The P450 gene superfamily is involved in the metabolism and clearance of xenobiotics. This assay used human CYP2C19 to measure the hydroxylation of ethylene glycol ester of 6' deoxyluciferin (Luciferin-H EGE; […]) to luciferin. The luciferin is then measured by luminescence after the addition of a luciferase detection reagent. Luciferin-H EGE concentration in the assay was equal to its KM for CYP2C19. Inhibitors and some substrates limit the production of luciferin, and decrease measured luminescence.
NCGC Assay Protocol Summary:
Two uL of enzyme and substrate mix (final concentrations: 5nM CYP2C19, 10uM Luciferin-H EGE, 50mM KPO4) were dispensed into a white, solid bottom 1536-well microtiter plate. 23nL of compound was transferred by a pin tool. The plate was incubated at 37C for 10 min. Two uL of an NADPH regeneration solution (Promega supplied reagent) was dispensed and the reaction was allowed to continue for 60 min at 37C. Then the reaction was stopped by reconstituted luciferin detection buffer. After another 20 min of incubation the plate was read on the ViewLux (Perkin Elmer) at 60 sec exposure and 2x2 binning. This protocol was carried out with Promega-Glo reagents and further information can be found at http://www.promega.com/tbs/tb325/tb325.pdf. Data were normalized to the to AC100 inhibition (57uM ketoconazole).
Keywords: P450, CYP2C19, Luciferase, MLSMR, MLSCN, NIH Roadmap, qHTS, NCGC
Potency is read from the fitted curve at half-maximal effect.

Sequence of Cytochrome P450 2C19 (Homo sapiens) (P33261 whole entry, looked up): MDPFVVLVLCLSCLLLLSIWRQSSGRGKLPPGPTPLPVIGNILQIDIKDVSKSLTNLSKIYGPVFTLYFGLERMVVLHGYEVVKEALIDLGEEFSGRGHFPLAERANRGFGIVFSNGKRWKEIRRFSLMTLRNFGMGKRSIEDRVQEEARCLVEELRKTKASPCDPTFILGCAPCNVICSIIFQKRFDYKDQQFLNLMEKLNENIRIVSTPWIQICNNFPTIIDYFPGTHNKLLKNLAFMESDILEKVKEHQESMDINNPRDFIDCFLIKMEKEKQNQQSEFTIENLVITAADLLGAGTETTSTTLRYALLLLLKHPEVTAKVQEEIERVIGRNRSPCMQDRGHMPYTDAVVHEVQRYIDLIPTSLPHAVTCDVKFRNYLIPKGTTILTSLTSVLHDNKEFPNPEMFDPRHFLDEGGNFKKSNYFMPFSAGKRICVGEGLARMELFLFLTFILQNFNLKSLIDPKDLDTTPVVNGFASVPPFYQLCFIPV

| SMILES | Potency |
| --- | --- |
| COc1ccccc1N1CCN(CCCNc2cc(=O)n(C)c(=O)n2C)CC1 | 7.94 µM (active) |
| CCN1CCC[C@H]1CNC(=O)c1cc(S(N)(=O)=O)ccc1OC | inactive |
| Clc1ccc(Cn2c(CN3CCCC3)nc3ccccc32)cc1 | 0.199 µM (active) |
| CC(=O)CCCCn1c(=O)c2c(ncn2C)n(C)c1=O | inactive |
| CS(=O)c1ccc(-c2nc(-c3ccc(F)cc3)c(-c3ccncc3)[nH]2)cc1 (configuration not stated) | 0.0398 µM (active) |
| COc1ccc(-c2coc3cc(O)cc(O)c3c2=O)cc1 | 7.94 µM (active) |
| O=c1c(-c2ccc(O)cc2)coc2cc(O)ccc12 | inactive |
| O=c1cc(-c2ccccc2)oc2cc(O)c(O)c(O)c12 | 5.01 µM (active) |
| CC(=O)c1ccc(S(=O)(=O)NC(=O)NC2CCCCC2)cc1 | inactive |
| CCCNC(=O)NS(=O)(=O)c1ccc(Cl)cc1 | inactive |
| CCCCC1C(=O)N(c2ccccc2)N(c2ccccc2)C1=O | inactive |
| COc1cccc(-c2cc(=O)c3ccccc3o2)c1N | 6.31 µM (active) |
| c1cc(-c2sc(-c3ccncc3)c(-c3ccncc3)c2-c2ccncc2)ccn1 | 1.58 µM (active) |
| O=c1cc(-c2ccccc2)oc2cc(O)cc(O)c12 | 0.794 µM (active) |
| COCCCCC(=NOCCN)c1ccc(C(F)(F)F)cc1 | 0.0631 µM (active) |
| O=c1cc(-c2ccc(O)cc2)oc2cc(O)cc(O)c12 | 7.94 µM (active) |
| CCN(CC)C(=O)c1ccc(O)c(OC)c1 | inactive |
